Test results reported in paper PMC7862700, “An all-to-all approach to the identification of sequence-specific readers for epigenetic DNA modifications on cytosine”.

Tests used:
Experiment in all cases: DAPPL (digital affinity profiling via proximity ligation, sequencing); 10 mM Tris-HCl pH 7.5, 50 mM NaCl, 1 mM DTT, 4% glycerol, room temperature, 30 min; GST-TFs on glutathione beads, 16-mer random dsDNA library, 0.1% formaldehyde crosslink after washing; high values mean tight binding
FEV = biological target: T1, FEV (Homo sapiens, UniProt Q99581 1-238); settings: protein: recombinant; tags: N-terminal GST; dsDNA, one strand shown
T1 sequence: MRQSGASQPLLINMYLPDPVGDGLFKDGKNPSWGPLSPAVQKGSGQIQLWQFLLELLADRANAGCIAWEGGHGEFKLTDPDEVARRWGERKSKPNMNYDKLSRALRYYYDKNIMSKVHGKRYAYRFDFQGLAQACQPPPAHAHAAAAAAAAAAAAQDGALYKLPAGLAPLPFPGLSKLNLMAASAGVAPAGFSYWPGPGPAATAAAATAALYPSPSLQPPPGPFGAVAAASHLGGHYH
In short: (§1)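 Beads coated with glutathione captured GST-fused human transcription factors that had been expressed in yeast, and the factors were then given DNA barcodes and pooled with a tag-only sample. The pools were incubated with 200 nmole of a random double-stranded 16-mer DNA library in Tris/NaCl/DTT/glycerol buffer for 30 min at room temperature, washed, crosslinked with 0.1% formaldehyde and proximity-ligated with BsaI/T4 ligase at 37 °C for 1 h. PCR amplification and Illumina NextSeq500 sequencing came last. Binding signal is each hexamer's read frequency for a factor divided by its frequency for the tag-only sample.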

ETV5 = ETV5 (Homo sapiens, UniProt P41161 1-510); settings: protein: recombinant; tags: N-terminal GST; dsDNA, one strand shown
ETV5, sequence (P41161 whole entry): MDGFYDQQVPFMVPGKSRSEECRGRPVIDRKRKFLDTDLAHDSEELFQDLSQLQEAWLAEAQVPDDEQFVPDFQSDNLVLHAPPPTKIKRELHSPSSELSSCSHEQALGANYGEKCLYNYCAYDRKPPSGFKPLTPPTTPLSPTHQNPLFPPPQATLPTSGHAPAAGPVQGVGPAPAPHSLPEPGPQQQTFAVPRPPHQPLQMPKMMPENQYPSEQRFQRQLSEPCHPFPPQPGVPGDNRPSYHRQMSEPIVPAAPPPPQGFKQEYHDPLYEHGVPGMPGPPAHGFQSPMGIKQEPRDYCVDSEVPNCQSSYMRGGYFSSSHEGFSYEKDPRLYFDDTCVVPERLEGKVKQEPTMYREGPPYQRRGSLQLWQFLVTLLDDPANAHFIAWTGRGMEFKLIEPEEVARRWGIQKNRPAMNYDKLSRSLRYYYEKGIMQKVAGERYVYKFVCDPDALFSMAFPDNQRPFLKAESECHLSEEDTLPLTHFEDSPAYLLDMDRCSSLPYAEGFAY
In short: as §1

HSF1 = HSF1 (Homo sapiens, UniProt Q00613 1-529); settings: protein: recombinant; tags: N-terminal GST; chain copies: 3; dsDNA, one strand shown
HSF1, sequence (Q00613 whole entry): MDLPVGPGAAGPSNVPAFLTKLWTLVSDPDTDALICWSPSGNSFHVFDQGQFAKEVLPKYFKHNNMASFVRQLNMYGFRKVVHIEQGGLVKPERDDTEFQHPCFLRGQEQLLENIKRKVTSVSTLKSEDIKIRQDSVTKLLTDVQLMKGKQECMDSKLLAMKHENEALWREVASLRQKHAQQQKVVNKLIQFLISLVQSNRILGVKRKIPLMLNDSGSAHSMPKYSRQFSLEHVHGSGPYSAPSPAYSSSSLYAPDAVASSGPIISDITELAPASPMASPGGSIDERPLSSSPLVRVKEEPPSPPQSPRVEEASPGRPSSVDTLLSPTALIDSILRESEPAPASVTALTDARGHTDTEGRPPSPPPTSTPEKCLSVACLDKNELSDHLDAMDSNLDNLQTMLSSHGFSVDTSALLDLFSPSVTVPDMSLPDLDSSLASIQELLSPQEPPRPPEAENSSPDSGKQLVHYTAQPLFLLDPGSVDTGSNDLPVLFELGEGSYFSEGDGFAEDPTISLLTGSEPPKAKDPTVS
In short: as §1

SPIC = biological target: T2, SPIC (Homo sapiens, UniProt Q8N5J4 1-248); settings: protein: recombinant; tags: N-terminal GST; dsDNA, one strand shown
T2 sequence: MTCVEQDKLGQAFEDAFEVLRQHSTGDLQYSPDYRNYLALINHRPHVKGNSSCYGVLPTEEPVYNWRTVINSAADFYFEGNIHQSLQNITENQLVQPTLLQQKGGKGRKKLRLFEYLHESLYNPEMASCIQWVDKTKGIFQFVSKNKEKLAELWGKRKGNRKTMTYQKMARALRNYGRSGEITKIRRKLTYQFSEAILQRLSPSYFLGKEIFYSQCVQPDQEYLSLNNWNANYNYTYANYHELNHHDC
In short: as §1

ELF4 = ELF4 (Homo sapiens, UniProt Q99607 1-663); settings: protein: recombinant; tags: N-terminal GST; dsDNA, one strand shown
ELF4, sequence (Q99607 whole entry): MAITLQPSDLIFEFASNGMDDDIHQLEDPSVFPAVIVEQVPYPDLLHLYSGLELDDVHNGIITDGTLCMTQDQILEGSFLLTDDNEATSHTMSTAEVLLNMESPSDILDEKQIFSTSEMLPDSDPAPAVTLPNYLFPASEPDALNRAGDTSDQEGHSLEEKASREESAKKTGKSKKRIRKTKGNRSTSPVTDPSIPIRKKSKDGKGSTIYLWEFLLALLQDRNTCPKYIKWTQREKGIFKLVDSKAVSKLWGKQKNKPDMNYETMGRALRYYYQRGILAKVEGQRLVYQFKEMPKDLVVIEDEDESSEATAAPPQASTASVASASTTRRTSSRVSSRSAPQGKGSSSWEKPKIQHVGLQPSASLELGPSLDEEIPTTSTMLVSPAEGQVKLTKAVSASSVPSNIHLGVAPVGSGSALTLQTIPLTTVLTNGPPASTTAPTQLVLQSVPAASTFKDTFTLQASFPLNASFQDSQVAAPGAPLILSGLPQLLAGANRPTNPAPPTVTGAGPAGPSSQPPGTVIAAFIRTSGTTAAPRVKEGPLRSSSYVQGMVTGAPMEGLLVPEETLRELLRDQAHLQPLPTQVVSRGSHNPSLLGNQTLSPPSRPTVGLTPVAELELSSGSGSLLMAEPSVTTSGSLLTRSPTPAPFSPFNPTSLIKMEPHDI
In short: as §1

ELK4 = biological target: T3, ELK4 (Homo sapiens, UniProt P28324-2 1-405); settings: protein: recombinant; tags: N-terminal GST; dsDNA, one strand shown
T3 sequence: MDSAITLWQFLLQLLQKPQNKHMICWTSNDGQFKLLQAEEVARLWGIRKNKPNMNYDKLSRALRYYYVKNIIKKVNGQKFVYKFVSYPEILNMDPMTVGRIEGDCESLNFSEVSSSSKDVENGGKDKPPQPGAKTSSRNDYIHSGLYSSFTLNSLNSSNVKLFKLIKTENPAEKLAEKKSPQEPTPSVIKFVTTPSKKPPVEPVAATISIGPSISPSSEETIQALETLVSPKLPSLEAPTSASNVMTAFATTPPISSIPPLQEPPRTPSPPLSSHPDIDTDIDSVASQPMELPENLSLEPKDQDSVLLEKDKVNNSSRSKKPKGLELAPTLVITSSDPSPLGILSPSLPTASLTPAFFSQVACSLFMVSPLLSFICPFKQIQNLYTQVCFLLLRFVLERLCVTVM
In short: as §1

ETV2 = biological target: T4, ETV2 (Homo sapiens, UniProt O00321 1-342); settings: protein: recombinant; tags: N-terminal GST; dsDNA, one strand shown
T4 sequence: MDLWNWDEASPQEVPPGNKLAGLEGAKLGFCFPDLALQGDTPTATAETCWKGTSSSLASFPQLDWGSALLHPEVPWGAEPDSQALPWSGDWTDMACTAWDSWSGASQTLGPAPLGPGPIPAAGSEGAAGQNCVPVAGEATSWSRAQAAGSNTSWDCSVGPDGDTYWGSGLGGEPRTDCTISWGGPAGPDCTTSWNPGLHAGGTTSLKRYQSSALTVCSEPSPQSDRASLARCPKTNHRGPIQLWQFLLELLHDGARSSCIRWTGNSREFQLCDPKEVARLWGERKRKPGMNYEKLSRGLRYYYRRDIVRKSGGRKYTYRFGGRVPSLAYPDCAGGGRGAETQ
In short: as §1

ELF3 = biological target: T5, ELF3 (Homo sapiens, UniProt P78545 1-371); settings: protein: recombinant; tags: N-terminal GST; dsDNA, one strand shown
T5 sequence: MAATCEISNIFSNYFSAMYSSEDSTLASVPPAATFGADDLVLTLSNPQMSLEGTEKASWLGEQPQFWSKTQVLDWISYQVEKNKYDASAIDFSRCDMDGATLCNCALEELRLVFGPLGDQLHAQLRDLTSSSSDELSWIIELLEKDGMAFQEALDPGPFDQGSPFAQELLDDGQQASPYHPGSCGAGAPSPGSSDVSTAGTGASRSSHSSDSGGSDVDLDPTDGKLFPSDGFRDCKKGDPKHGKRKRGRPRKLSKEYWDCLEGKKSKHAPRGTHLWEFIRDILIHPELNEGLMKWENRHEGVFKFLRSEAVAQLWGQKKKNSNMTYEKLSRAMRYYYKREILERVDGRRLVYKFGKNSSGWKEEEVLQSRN
In short: as §1

CRX = CRX (Homo sapiens, UniProt O43186 1-299); settings: protein: recombinant; tags: N-terminal GST; dsDNA, one strand shown
CRX, sequence (O43186 whole entry): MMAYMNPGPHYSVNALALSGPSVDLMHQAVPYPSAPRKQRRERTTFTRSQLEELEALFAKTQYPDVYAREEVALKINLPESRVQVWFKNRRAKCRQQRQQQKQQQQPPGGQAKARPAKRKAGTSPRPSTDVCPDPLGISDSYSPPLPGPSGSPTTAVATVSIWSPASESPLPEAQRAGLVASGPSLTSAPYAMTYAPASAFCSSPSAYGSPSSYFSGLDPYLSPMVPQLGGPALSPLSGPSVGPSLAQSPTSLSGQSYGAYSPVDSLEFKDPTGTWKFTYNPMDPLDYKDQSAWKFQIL
In short: as §1

ETV1 = ETV1 (Homo sapiens, UniProt P50549 1-477); settings: protein: recombinant; tags: N-terminal GST; dsDNA, one strand shown
ETV1, sequence (P50549 whole entry): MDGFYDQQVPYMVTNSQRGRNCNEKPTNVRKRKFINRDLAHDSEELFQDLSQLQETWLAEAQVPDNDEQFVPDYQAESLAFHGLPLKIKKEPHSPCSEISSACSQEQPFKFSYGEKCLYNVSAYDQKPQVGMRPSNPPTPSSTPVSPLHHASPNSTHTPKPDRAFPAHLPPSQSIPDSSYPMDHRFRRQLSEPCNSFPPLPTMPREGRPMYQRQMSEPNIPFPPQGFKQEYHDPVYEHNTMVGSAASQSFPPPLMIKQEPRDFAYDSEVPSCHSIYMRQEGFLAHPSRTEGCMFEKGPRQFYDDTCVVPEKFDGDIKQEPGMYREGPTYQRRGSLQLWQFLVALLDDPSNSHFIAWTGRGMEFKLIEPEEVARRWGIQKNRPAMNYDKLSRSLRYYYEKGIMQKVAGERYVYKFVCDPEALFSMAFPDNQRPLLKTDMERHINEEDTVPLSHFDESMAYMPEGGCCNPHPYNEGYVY
In short: as §1

ERF = biological target: T6, ERF (Homo sapiens, UniProt P50548 1-548); settings: protein: recombinant; tags: N-terminal GST; dsDNA, one strand shown
T6 sequence: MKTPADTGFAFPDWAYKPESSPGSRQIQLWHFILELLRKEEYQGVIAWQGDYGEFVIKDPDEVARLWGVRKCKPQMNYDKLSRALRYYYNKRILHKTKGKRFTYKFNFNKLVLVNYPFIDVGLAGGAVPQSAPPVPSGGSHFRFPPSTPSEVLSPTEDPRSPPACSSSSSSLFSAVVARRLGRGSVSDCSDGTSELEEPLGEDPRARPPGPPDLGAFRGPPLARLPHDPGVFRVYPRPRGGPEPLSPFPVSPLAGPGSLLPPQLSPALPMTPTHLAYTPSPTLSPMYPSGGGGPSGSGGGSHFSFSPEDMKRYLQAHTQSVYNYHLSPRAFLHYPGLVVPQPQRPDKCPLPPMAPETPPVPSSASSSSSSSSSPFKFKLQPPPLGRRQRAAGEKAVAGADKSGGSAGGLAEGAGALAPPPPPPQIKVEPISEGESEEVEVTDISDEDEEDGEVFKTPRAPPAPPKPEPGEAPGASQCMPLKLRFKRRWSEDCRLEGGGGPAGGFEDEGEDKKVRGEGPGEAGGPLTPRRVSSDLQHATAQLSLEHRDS
In short: as §1

ETV3L = biological target: T7, ETV3L (Homo sapiens, UniProt Q6ZN32 1-361); settings: protein: recombinant; tags: N-terminal GST; dsDNA, one strand shown
T7 sequence: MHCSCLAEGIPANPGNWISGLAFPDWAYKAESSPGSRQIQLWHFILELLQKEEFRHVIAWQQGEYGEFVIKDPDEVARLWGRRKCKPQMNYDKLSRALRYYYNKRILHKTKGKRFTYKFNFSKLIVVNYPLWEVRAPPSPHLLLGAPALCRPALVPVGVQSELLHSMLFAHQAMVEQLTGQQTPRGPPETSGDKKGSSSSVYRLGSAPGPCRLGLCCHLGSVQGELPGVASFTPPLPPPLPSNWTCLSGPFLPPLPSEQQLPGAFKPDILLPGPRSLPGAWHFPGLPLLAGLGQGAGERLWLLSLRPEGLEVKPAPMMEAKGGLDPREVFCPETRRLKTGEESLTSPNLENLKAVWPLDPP
In short: as §1

ETS2 = biological target: T8, ETS2 (Homo sapiens, UniProt P15036 1-469); settings: protein: recombinant; tags: N-terminal GST; dsDNA, one strand shown
T8 sequence: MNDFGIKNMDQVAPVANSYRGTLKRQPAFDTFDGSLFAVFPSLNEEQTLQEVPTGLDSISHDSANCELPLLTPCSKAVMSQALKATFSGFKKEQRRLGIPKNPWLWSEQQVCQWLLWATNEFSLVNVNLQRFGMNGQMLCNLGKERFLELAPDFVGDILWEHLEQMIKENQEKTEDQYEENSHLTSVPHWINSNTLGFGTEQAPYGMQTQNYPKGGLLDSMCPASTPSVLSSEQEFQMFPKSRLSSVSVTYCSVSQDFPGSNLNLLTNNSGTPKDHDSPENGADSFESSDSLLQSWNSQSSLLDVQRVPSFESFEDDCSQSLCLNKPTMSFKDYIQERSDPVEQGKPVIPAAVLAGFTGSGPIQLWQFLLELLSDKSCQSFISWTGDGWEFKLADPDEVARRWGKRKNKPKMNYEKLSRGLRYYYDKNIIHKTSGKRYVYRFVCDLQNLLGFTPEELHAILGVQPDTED
In short: as §1

SPDEF = biological target: T9, SPDEF (Homo sapiens, UniProt O95238 1-335); settings: protein: recombinant; tags: N-terminal GST; dsDNA, one strand shown
T9 sequence: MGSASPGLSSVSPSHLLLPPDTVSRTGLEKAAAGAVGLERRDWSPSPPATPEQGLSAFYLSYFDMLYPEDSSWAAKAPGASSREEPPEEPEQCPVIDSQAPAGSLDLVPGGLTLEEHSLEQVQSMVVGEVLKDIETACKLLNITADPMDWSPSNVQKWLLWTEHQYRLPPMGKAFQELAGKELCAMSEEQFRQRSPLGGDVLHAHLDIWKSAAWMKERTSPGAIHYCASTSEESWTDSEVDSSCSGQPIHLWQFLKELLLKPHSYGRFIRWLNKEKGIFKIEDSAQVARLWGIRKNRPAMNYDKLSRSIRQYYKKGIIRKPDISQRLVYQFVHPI
In short: as §1

ETV7 = biological target: T10, ETV7 (Homo sapiens, UniProt Q9Y603 1-341); settings: protein: recombinant; tags: N-terminal GST; dsDNA, one strand shown
T10 sequence: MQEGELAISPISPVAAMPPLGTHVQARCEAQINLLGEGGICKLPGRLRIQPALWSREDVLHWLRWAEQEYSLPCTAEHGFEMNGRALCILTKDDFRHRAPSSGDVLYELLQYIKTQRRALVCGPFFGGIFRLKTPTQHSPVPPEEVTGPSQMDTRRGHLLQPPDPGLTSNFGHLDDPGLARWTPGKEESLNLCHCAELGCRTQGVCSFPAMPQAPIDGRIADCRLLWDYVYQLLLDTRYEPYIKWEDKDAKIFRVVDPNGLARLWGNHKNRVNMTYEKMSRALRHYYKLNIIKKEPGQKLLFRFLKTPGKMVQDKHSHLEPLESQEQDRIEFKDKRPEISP
In short: as §1

ELF5 = biological target: T11, ELF5 (Homo sapiens, UniProt Q9UKW6-2 1-255); settings: protein: recombinant; tags: N-terminal GST; dsDNA, one strand shown
T11 sequence: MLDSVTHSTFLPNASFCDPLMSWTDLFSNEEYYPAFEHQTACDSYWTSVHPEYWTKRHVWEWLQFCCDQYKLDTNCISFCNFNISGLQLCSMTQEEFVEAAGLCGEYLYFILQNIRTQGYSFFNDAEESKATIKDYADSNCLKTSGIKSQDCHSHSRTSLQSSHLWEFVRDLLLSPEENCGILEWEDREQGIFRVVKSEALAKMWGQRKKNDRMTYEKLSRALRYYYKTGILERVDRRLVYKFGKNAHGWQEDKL
In short: as §1

ETV3 = biological target: T12, ETV3 (Homo sapiens, UniProt P41162-2 1-143); settings: protein: recombinant; tags: N-terminal GST; dsDNA, one strand shown
T12 sequence: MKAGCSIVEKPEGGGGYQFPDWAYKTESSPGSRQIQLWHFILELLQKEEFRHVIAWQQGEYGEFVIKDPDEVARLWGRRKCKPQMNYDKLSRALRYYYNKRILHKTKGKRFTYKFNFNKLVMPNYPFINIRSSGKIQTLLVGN
In short: as §1

ETV6 = ETV6 (Homo sapiens, UniProt P41212 1-452); settings: protein: recombinant; tags: N-terminal GST; dsDNA, one strand shown
ETV6, sequence (P41212 whole entry): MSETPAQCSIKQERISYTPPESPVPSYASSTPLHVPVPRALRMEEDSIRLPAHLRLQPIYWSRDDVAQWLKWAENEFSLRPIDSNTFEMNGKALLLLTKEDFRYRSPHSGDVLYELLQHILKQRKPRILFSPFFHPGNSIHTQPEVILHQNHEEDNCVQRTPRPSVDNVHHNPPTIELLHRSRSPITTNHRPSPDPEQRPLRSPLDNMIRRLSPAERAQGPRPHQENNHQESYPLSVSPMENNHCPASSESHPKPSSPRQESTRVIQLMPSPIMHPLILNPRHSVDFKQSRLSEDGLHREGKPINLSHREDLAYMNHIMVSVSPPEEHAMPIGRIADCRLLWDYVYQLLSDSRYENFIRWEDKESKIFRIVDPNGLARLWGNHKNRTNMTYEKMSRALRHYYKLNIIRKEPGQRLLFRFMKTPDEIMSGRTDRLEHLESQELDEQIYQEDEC
In short: as §1

For CTTTCA, the binding signal (FEV) was 1.31 fold enrichment (6-mer frequency, TF over GST control), the binding signal (ETV5) was 1.26 fold enrichment (6-mer frequency, TF over GST control) and the binding signal (HSF1) was 1.28 fold enrichment (6-mer frequency, TF over GST control). The binding signal (SPIC) was 1.37 fold enrichment (6-mer frequency, TF over GST control), the binding signal (ELF4) was 1.44 fold enrichment (6-mer frequency, TF over GST control) and the binding signal (ELK4) was 1.54 fold enrichment (6-mer frequency, TF over GST control). The binding signal (ETV2) was 1.42 fold enrichment (6-mer frequency, TF over GST control), the binding signal (ELF3) was 1.18 fold enrichment (6-mer frequency, TF over GST control) and the binding signal (CRX) was 1.25 fold enrichment (6-mer frequency, TF over GST control). For the same sequence, the binding signal (ETV1) was 1.45 fold enrichment (6-mer frequency, TF over GST control), the binding signal (ERF) was 1.44 fold enrichment (6-mer frequency, TF over GST control) and the binding signal (ETV3L) was 1.38 fold enrichment (6-mer frequency, TF over GST control). The binding signal (ETS2) was 1.31 fold enrichment (6-mer frequency, TF over GST control), the binding signal (SPDEF) was 1.26 fold enrichment (6-mer frequency, TF over GST control) and the binding signal (ETV7) was 1.33 fold enrichment (6-mer frequency, TF over GST control). For the same sequence, the binding signal (ELF5) was 1.4 fold enrichment (6-mer frequency, TF over GST control), the binding signal (ETV3) was 1.39 fold enrichment (6-mer frequency, TF over GST control) and the binding signal (ETV6) was 1.24 fold enrichment (6-mer frequency, TF over GST control).
